The source made the active and inactive calls.
Experiments:
[1] = tested on: Plasmodium falciparum Sir2 (PF13_0152, Sir2A); test: Plasmodium falciparum Sir2A binding compounds – biochemical, small-molecule microarray, 635 nm fluorescence, primary screen (AID 1098); details: fluorescence 635 nm, higher = more signal;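 also: score merges spot fluorescence intensity with its signal-to-noise ratio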
[2] = probe aDKK1 binding to arrayed compounds – biochemical, biotinylated probe, 635/667 nm fluorescence, primary screen (AID 1099); details: small-molecule microarray, higher = more signal;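 also: score merges 667nm spot fluorescence with signal to noise across triplicate slides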
[3] = probe aCHRDL2 binding to arrayed compounds – biochemical, biotinylated probe, 635/667 nm fluorescence, primary screen (AID 1100); details: small-molecule microarray, higher = more signal
[4] = change in splice reporter luminescence, either direction, cell-based, HEK293, spliceosome inhibition project, primary screen (AID 1101); details: HEK293 splicing luciferase reporter, 24 h, higher = more signal, called active from +8 up or from −8 down;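 also: HEK293 cells carrying a splicing-competent luciferase reporter gene; test concentration not given here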
[5] = target: Fibroblast growth factor 10 (Homo sapiens) (UniProt O15520); test: compounds binding fibroblast growth factor 10 – biochemical, small-molecule microarray, 635 nm fluorescence, primary screen (AID 1102); details: FGF10 binding, fluorescence 635 nm, higher = more signal
Chain of Fibroblast growth factor 10 (Homo sapiens) (O15520 whole entry, looked up): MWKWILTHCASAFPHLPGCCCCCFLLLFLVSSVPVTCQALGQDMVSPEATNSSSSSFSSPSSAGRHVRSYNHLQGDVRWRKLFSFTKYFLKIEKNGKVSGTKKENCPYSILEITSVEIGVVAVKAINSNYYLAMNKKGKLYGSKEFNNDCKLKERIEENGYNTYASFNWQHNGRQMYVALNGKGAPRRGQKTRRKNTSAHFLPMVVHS

[6] = tested on: glycogen synthase kinase-3 (GSK3A per assay name; protocol says GSK3B); test: compounds binding glycogen synthase kinase-3 – biochemical, small-molecule microarray, 635 nm fluorescence, GSK3A, primary screen (AID 1103); details: fluorescence 635 nm, higher = more signal; also: the record names both GSK3A and GSK3B
[7] = target: Epidermal growth factor receptor (Homo sapiens) (UniProt P00533); test: compounds binding epidermal growth factor receptor – biochemical, small-molecule microarray, 635 nm fluorescence, primary screen (AID 1104); details: EGFR binding, higher = more signal;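 also: score merges 667 nm emission intensity with spot signal to noise over triplicate slides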
Chain of Epidermal growth factor receptor (Homo sapiens) (P00533 whole entry, looked up): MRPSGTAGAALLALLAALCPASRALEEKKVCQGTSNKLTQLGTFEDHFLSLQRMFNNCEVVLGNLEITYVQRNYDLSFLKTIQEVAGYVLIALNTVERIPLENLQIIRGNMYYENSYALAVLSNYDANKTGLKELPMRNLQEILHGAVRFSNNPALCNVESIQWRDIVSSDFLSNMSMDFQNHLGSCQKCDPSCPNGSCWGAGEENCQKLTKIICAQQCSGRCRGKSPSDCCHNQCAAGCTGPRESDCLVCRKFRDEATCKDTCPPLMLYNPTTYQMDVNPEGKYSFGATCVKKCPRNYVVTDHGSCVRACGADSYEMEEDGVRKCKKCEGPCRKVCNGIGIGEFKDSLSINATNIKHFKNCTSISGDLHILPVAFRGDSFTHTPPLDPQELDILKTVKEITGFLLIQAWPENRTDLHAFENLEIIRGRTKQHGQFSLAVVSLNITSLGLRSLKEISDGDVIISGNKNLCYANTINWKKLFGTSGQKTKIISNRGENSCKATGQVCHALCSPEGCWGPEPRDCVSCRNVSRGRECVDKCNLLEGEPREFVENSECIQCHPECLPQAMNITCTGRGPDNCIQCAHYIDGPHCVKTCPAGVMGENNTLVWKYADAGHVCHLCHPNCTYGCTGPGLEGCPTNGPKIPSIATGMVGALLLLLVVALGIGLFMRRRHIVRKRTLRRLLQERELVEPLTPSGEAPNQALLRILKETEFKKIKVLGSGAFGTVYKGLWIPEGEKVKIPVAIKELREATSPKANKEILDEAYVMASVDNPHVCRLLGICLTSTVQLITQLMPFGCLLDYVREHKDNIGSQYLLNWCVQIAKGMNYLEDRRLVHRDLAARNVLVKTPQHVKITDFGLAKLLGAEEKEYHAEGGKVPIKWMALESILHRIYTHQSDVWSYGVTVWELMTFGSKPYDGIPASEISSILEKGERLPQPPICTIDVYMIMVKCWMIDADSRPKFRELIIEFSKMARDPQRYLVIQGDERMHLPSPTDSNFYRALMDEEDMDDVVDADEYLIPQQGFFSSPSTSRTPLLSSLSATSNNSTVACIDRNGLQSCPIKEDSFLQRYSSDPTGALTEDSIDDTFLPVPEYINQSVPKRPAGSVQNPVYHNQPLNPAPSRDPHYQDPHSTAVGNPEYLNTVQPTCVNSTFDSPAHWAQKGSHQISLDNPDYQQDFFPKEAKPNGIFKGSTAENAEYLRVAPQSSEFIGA

[8] = target: Follistatin-related protein 3 (Homo sapiens) (UniProt O95633); test: compounds binding follistatin-related protein 3 – biochemical, small-molecule microarray, 635 nm fluorescence, primary screen (AID 1105); details: FSTL3 binding, higher = more signal;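 also: score merges emission near 667 nm and signal to noise per printed spot across three slides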
Chain of Follistatin-related protein 3 (Homo sapiens) (O95633 whole entry, looked up): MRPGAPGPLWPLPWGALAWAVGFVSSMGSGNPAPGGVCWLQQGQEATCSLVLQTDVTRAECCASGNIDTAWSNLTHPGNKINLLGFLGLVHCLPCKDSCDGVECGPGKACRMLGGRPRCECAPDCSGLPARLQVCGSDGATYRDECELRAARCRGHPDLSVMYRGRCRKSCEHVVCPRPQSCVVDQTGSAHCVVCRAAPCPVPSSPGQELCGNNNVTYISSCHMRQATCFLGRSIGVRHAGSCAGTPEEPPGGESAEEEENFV

[9] = target: Dickkopf-related protein 1 (Homo sapiens) (UniProt O94907); test: small molecules binding DKK1 protein – biochemical, small-molecule microarray, 635 nm fluorescence scan, primary screen (AID 1106); details: higher = more signal;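 also: score merges emission near 667 nm with signal to noise over three replicate slides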
Chain of Dickkopf-related protein 1 (Homo sapiens) (O94907 whole entry, looked up): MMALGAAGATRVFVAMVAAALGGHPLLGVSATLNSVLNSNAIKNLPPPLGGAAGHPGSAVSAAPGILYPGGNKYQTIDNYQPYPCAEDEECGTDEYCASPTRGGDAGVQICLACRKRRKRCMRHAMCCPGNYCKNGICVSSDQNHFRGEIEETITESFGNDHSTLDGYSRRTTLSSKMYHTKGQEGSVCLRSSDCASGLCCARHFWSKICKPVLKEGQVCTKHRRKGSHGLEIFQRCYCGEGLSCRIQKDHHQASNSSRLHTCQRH

[10] = tested on: Inhibin beta A chain (activin A); test: small molecules binding activin A – biochemical, small-molecule microarray, 635 nm fluorescence scan, primary screen (AID 1107); details: INHBA, higher = more signal;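 also: mouse activin A protein probed at 4.33 µg/mL on printed slides; score merges bound-protein fluorescence near 667 nm with spot signal-to-noise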
[11] = tested on: Human papillomavirus type 1a protein E7 (residues 44-93); test: small molecules binding HPV E7 44-93 – biochemical, small-molecule microarray, residues 44-93, 635 nm fluorescence, primary screen (AID 1108); details: fluorescence 635 nm, higher = more signal;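 also: E7 fragment applied at 1 µg/mL in TBST for 1 h at 4 C; score combines spot fluorescence with its signal to noise ratio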
[12] = hepatitis C replication reporter changes, two-sided – Huh7 cells, luciferase reporter, HCV replication inhibitor project, primary screen (AID 1109); details: Huh7 HCV replicon luciferase reporter, 48 h; higher = more signal;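 also: huh7 hepatoma cells harbouring a luciferase neomycin HCV replicon reporter; luciferase luminescence as measure of HCV replicon replication; test concentration not given here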
[13] = target: Left-right determination factor 2 (Homo sapiens) (UniProt O00292); test: small molecules binding LEFTY2 protein – biochemical, small-molecule microarray, 635 nm fluorescence scan, primary screen (AID 1110); details: higher = more signal
Chain of Left-right determination factor 2 (Homo sapiens) (O00292 whole entry, looked up): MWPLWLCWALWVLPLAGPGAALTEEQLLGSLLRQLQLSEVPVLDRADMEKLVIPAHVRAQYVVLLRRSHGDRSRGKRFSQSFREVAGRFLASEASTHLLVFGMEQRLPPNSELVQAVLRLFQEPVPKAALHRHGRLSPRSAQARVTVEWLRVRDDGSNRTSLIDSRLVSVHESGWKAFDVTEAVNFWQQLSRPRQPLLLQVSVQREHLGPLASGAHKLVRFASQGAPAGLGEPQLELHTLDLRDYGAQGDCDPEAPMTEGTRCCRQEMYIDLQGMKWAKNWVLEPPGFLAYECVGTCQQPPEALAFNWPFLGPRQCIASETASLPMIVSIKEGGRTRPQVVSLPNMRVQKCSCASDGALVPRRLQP

[14] = target: Calmodulin-1 (Homo sapiens) (UniProt P0DP23); test: small molecules binding calmodulin-1 with EGTA – biochemical, small-molecule microarray, Cy5-labelled CALM1, profiling panel (AID 1111); details: Cy5-CALM1 binding fluorescence, higher = more signal;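 also: labelled calmodulin applied in Tris saline Tween buffer holding calcium plus EGTA and DTT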
[15] = target: Calmodulin-1 (Homo sapiens) (UniProt P0DP23); test: small molecules binding Ca-loaded calmodulin-1 – biochemical, small-molecule microarray, Cy5-labelled CALM1, plus calcium, artefact control for SMM control-protein annotation, profiling panel (AID 1112); details: Cy5-CALM1 binding fluorescence, higher = more signal;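 also: score merges spot fluorescence with signal to noise from triplicate slides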
[16] = probe aWnt5a binding to arrayed compounds – biochemical, biotinylated probe, 635/667 nm fluorescence, primary screen (AID 1113); details: small-molecule microarray, higher = more signal;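 also: score merges 667 nm fluorescence intensity with signal-to-noise per printed feature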
[17] = probe aShh binding to arrayed compounds – biochemical, biotinylated probe, 635/667 nm fluorescence, primary screen (AID 1114); details: small-molecule microarray, higher = more signal;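 also: probe is biotin-labelled aShh protein from a stem cell growth factor screen; measures binding of labelled protein to compounds printed on the slide; score merges feature fluorescence at 667 nm with signal-to-noise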
[18] = probe aNog binding to arrayed compounds – biochemical, biotinylated probe, 635/667 nm fluorescence, primary screen (AID 1115); details: small-molecule microarray, higher = more signal;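 also: probe is biotinylated aNog protein used at 0.15 µg/mL for 1 h at 4 C; z-score combines 667 nm fluorescence of each spot with its signal to noise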
[19] = target: Torsin-1A-interacting protein 1 (Homo sapiens) (UniProt Q5JTV8); test: compound microarray binding of lysate hLAP1 – cell lysate, small-molecule microarray, COS7 lysate, 635/667 nm fluorescence, primary screen (AID 1116); details: 635 nm fluorescence, higher = more signal
Chain of Torsin-1A-interacting protein 1 (Homo sapiens) (Q5JTV8 whole entry, looked up): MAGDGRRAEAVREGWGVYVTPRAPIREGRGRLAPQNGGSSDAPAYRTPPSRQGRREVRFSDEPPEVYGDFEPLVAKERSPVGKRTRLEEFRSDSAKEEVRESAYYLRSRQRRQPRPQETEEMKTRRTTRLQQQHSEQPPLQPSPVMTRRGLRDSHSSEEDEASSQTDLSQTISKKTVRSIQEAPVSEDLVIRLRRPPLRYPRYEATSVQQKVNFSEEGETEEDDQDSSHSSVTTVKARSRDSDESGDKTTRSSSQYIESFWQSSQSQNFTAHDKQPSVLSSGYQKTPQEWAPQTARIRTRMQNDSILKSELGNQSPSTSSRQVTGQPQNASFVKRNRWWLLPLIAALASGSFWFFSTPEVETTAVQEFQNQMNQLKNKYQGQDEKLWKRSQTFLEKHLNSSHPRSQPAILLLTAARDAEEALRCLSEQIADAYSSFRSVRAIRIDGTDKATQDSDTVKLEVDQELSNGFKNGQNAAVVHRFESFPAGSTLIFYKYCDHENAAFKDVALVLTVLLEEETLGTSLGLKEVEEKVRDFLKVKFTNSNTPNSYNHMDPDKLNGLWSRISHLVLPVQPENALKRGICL

[20] = target: Alpha-bungarotoxin (Bungarus multicinctus) (UniProt P60615); test: compounds binding labelled alpha-BTX control protein – biochemical, small-molecule microarray, Alexa647 label, 635/667 nm fluorescence, artefact control for SMM control protein annotation, profiling panel (AID 1117); details: alpha-BTX-A647 binding fluorescence, higher = more signal
Chain of Alpha-bungarotoxin (Bungarus multicinctus) (P60615 whole entry, looked up): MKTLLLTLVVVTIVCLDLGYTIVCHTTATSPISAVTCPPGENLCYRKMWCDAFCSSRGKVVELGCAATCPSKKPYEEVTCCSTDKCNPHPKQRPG

Row | Compound | composite z-score [1] | composite z-score [2] | composite z-score [3] | z-score [4] | composite z-score [5] | composite z-score [6] | composite z-score [7] | composite z-score [8] | composite z-score [9] | composite z-score [10] | composite z-score [11] | z-score [12] | composite z-score [13] | composite z-score [14] | composite z-score [15] | composite z-score [16] | composite z-score [17] | composite z-score [18] | composite z-score [19] | composite z-score [20]
1 | C=C(CCCC)/C(=C/C[C@H](OC(=O)c1ccncc1)c1cccc(OCCO)c1)c1cnc2ccccc2c1 | 1.15 | -0.138 | -0.303 | 0.223 (inactive) | 0.853 | 0.783 | 0.463 | 1.28 | 0.483 | 1.6 | 1.39 | -2.46 | 0.354 | 0.0734 | -0.731 | -0.0459 | -0.0035 | -0.0496 | -0.064 | 0.551
2 | COCCOC(=O)N1C(=O)[C@@]2(c3cc(C#CC4(O)CCCCCC4)ccc31)[C@H](c1ccc(O)cc1)N1[C@H](c3ccccc3)[C@H](c3ccccc3)OC(=O)[C@H]1[C@@H]2C(=O)N1CCCCCCC1 | 1.08 | 1.2 | 0.771 | -0.803 (inactive) | 1.28 | 1.29 | 0.314 | 1.05 | 0.112 | 1.72 | -0.622 | -1.05 | 0.298 | -0.39 | -0.631 | 0.0742 | 0.0907 | 2.25 | 1.88 | 0.88
3 | C=C(CCCC)/C(=C/C[C@@H](OC(C)=O)c1ccc(CO)o1)c1cnc2ccccc2c1 | 1.08 | -0.282 | -0.428 | 0.179 (inactive) | 1.46 | 1.3 | 0.533 | 1.4 | 0.768 | 1.05 | 1.42 | -0.756 | 0.735 | 0.626 | -0.764 | -0.0704 | 0.147 | -0.0719 | 1.69 | 1.15
4 | CCCCN1CC=CC23O[C@@H]4/C=C\CCCOC(=O)C4[C@H]2C(=O)N(C(CO)C(C)C)[C@@H]3C1=O (stereo not given in full) | -0.459 | -0.277 | -0.179 | 0.558 (inactive) | -0.138 | -0.115 | 0.183 | -0.436 | 0.323 | 1.21 | -0.0052 | -0.134 | 0.272 | -0.11 | -0.0085 | -0.0482 | 0.0469 | -0.51 | 0.0974 | -0.838
5 | O=C1C[C@]2(c3ccc([N+](=O)[O-])cc3)C(=O)N(C3CC3)c3cc(CO)ccc3[C@H]2N1C1CCCCC1 | 0.389 | -0.0619 | 0.305 | -0.282 (inactive) | -0.104 | 0.139 | -0.0618 | -0.184 | -0.198 | 0.847 | 0.481 | 0.82 | 0.0985 | -0.301 | -0.931 | -0.178 | -0.0146 | -0.383 | -0.0456 | 0.637
6 | C=CCN1Cc2ccccc2[C@H]2OC(c3ccc(OCCCO)cc3)=N[C@@]2(CCS(=O)(=O)c2ccccc2)C1=O | 1.45 | 1.07 | 1.35 | 0.767 (inactive) | 0.728 | 1.26 | 0.714 | 1.38 | 0.933 | 0.852 | 1.26 | -1.56 | 0.62 | 1.64 | 0.472 | 0.0704 | -0.0056 | -0.0831 | 1.49 | 1.21
7 | Cc1ccc(S[C@]2(C(=O)NCc3ccccc3)CC(=O)N(Cc3ccccc3C(F)(F)F)[C@@H]2c2ccc(CO)cc2)cc1 | 0.537 | 0.0191 | 0.984 | -0.284 (inactive) | -0.915 | -1.13 | -1.22 | -1.28 | -1.72 | 0.242 | -0.0905 | -1.46 | -1.86 | -0.488 | 0.272 | -0.0778 | -0.221 | 0.381 | 0.328 | -0.191
8 | CC1CC/C=C\[C@H]2OC34C=CCN(c5ccc6ccccc6c5)C(=O)[C@H]3N(C(C)CO)C(=O)[C@@H]4C2C(=O)O1 (stereo not given in full) | 1.38 | -0.087 | 0.404 | 0.0493 (inactive) | -0.83 | -1.36 | -0.975 | -1.04 | -0.591 | 0.265 | -1.11 | -0.942 | -0.82 | -0.69 | -0.607 | -0.146 | -0.291 | -0.21 | -0.26 | -0.758
9 | C#CCN1[C@@H](Cc2ccccc2)C(=O)O[C@H](Cc2ccccc2)[C@@H]1/C=C/C1CC1 | 0.345 | -0.251 | -0.505 | -0.29 (inactive) | 0.209 | 0.524 | -0.333 | 0.22 | 0.156 | 0.781 | 0.805 | -2.28 | 0.137 | -0.63 | -0.717 | -0.118 | -0.0337 | -0.196 | 0.436 | 0.456
10 | CN(C)C(=O)[C@]1(Cc2ccccc2)N=C(c2ccc(OCCCO)cc2)O[C@@H]1c1ccccc1CN=[N+]=[N-] | 0.978 | 0.143 | 0.591 | -0.741 (inactive) | 1.23 | 1.33 | 0.0699 | 0.741 | -0.124 | 0.406 | 1.41 | -2.79 | -0.273 | 1.09 | 0.781 | 0.027 | 0.116 | -0.294 | 1.62 | 1.15
11 | COC(=O)[C@]1(Cc2ccccc2)N=C(c2ccc(OCCCO)cc2)O[C@@H]1c1ccccc1CN=[N+]=[N-] | 0.965 | 0.266 | 0.98 | 1.76 (inactive) | 0.506 | 0.509 | -0.296 | 0.175 | -0.0456 | 0.702 | 1.37 | -3.37 | -0.383 | 0.63 | -0.293 | -0.0944 | 0.0796 | 0.537 | 1.11 | 1.01

Reference: PubChem BioAssay
